# Laboratory results: paper PMC7862700, “An all-to-all approach to the identification of sequence-specific readers for epigenetic DNA modifications on cytosine”
# Tests used:
# Test in all cases: DAPPL (digital affinity profiling via proximity ligation, sequencing); 10 mM Tris-HCl pH 7.5, 50 mM NaCl, 1 mM DTT, 4% glycerol, room temperature, 30 min; GST-TFs on glutathione beads, 16-mer random dsDNA library, 0.1% formaldehyde crosslink after washing; high values mean tight binding
# FLI1 = target: T1, FLI1 (Homo sapiens, UniProt Q01543 1-452); conditions: protein: recombinant; tags: N-terminal GST; dsDNA, one strand shown
# T1 sequence: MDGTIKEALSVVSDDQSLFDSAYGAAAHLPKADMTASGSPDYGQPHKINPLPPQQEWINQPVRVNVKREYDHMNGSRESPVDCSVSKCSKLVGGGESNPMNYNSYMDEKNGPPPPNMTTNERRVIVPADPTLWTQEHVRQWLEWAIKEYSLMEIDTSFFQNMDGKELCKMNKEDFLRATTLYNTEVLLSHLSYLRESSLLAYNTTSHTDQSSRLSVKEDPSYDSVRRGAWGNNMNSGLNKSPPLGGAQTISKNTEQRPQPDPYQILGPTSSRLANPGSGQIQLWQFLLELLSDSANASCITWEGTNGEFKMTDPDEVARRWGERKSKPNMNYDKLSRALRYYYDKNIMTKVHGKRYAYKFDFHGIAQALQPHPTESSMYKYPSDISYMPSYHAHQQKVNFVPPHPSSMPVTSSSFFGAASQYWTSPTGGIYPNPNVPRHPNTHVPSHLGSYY
# How it was run: (§1)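 Binding signal is defined as a hexamer's read frequency for one factor over its frequency for the tag-only sample. To obtain reads, GST-fused human transcription factors were expressed in yeast, captured on glutathione beads, barcoded with DNA and pooled with that sample. Pools met 200 nmole of a 16-mer random double-stranded DNA library in Tris/NaCl/DTT/glycerol buffer for 30 min at room temperature before washing, 0.1% formaldehyde crosslinking, proximity ligation (BsaI/T4 ligase, 1 h, 37 °C), PCR and Illumina NextSeq500 sequencing.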
# ELK1 = target: T2, ELK1 (Homo sapiens, UniProt P19419 1-428); conditions: protein: recombinant; tags: N-terminal GST; dsDNA, one strand shown
# T2 sequence: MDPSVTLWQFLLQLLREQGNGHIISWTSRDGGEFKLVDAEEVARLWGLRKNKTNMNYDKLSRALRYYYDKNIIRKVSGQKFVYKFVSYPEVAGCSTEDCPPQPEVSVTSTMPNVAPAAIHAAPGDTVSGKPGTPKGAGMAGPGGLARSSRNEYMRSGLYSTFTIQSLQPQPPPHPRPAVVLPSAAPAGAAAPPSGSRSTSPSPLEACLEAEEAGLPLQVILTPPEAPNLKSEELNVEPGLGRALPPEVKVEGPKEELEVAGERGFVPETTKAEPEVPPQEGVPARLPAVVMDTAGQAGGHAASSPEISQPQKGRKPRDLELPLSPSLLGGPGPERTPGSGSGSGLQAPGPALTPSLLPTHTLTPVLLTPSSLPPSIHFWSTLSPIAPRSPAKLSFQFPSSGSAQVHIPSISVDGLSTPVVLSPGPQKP
# How it was run: as §1
# GABPA = target: T3, GABPA (Homo sapiens, UniProt Q06546 1-454); conditions: protein: recombinant; tags: N-terminal GST; dsDNA, one strand shown
# T3 sequence: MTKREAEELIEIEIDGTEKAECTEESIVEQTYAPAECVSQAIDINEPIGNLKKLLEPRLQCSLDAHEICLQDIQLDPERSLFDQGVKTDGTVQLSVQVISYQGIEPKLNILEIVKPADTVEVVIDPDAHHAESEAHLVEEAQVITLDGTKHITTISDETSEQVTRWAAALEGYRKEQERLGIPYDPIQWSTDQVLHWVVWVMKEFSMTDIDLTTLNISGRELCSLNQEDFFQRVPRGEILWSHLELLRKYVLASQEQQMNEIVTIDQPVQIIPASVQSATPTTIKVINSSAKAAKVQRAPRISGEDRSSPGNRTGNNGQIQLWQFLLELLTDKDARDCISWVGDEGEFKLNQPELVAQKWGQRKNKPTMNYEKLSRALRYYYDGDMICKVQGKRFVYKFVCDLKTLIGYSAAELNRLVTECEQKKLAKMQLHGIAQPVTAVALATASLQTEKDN
# How it was run: as §1
# ERG = target: T4, ERG (Homo sapiens, UniProt P11308 1-479); conditions: protein: recombinant; tags: N-terminal GST; dsDNA, one strand shown
# T4 sequence: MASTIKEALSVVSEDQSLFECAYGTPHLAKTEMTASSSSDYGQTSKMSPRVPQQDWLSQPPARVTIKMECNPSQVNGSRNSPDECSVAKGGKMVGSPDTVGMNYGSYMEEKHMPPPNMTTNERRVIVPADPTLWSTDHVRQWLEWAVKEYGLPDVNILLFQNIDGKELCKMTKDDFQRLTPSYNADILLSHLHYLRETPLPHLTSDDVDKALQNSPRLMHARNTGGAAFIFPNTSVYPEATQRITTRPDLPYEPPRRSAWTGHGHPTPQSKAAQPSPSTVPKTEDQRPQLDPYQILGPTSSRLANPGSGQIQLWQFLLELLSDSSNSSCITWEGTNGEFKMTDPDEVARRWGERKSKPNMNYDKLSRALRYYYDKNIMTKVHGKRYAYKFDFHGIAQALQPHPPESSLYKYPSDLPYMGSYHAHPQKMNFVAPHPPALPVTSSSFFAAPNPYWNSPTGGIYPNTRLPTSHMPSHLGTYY
# How it was run: as §1
# ELF1 = ELF1 (Homo sapiens, UniProt P32519 1-619); conditions: protein: recombinant; tags: N-terminal GST; dsDNA, one strand shown
# How it was run: as §1
# EHF = target: T5, EHF (Homo sapiens, UniProt Q9NZC4 1-300); conditions: protein: recombinant; tags: N-terminal GST; dsDNA, one strand shown
# T5 sequence: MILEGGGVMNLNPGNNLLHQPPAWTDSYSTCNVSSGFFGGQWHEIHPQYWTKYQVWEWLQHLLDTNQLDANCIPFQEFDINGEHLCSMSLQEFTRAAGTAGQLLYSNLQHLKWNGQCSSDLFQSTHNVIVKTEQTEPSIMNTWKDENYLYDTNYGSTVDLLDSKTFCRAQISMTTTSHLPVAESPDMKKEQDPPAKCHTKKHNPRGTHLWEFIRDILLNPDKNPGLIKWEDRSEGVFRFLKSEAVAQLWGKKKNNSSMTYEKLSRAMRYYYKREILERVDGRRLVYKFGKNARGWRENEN
# How it was run: as §1
# SPI1 = SPI1 (Homo sapiens, UniProt P17947 1-270); conditions: protein: recombinant; tags: N-terminal GST; dsDNA, one strand shown
# How it was run: as §1
# SPIB = SPIB (Homo sapiens, UniProt Q01892 1-262); conditions: protein: recombinant; tags: N-terminal GST; dsDNA, one strand shown
# How it was run: as §1
# ELK3 = target: T6, ELK3 (Homo sapiens, UniProt P41970 1-407); conditions: protein: recombinant; tags: N-terminal GST; dsDNA, one strand shown
# T6 sequence: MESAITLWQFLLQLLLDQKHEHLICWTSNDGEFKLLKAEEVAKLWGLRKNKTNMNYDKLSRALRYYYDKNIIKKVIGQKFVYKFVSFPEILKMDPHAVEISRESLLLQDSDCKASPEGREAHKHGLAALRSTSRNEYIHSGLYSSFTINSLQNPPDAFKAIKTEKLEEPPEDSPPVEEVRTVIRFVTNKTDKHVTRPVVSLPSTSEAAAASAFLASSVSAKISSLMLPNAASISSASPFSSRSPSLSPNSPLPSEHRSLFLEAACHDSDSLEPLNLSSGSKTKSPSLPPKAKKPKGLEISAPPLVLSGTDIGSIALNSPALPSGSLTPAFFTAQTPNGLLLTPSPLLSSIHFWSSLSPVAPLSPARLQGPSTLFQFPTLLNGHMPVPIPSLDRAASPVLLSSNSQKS
# How it was run: as §1
# FEV = target: T7, FEV (Homo sapiens, UniProt Q99581 1-238); conditions: protein: recombinant; tags: N-terminal GST; dsDNA, one strand shown
# T7 sequence: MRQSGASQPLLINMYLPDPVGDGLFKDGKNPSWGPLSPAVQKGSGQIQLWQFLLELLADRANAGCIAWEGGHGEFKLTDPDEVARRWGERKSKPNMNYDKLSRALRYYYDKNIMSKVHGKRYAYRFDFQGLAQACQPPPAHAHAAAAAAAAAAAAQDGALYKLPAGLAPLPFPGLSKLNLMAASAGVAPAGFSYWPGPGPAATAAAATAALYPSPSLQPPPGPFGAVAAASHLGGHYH
# How it was run: as §1
# ETV5 = ETV5 (Homo sapiens, UniProt P41161 1-510); conditions: protein: recombinant; tags: N-terminal GST; dsDNA, one strand shown
# How it was run: as §1
# HSF1 = HSF1 (Homo sapiens, UniProt Q00613 1-529); conditions: protein: recombinant; tags: N-terminal GST; chain copies: 3; dsDNA, one strand shown
# How it was run: as §1
# SPIC = target: T8, SPIC (Homo sapiens, UniProt Q8N5J4 1-248); conditions: protein: recombinant; tags: N-terminal GST; dsDNA, one strand shown
# T8 sequence: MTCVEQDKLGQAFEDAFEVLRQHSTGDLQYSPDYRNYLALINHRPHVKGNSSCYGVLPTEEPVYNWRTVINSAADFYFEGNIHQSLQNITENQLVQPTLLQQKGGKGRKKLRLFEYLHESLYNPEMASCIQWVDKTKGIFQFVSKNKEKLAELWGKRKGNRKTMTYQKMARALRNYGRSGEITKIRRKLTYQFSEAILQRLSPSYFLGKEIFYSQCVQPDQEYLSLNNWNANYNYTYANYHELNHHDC
# How it was run: as §1
# ELF4 = ELF4 (Homo sapiens, UniProt Q99607 1-663); conditions: protein: recombinant; tags: N-terminal GST; dsDNA, one strand shown
# How it was run: as §1
# ELK4 = target: T9, ELK4 (Homo sapiens, UniProt P28324-2 1-405); conditions: protein: recombinant; tags: N-terminal GST; dsDNA, one strand shown
# T9 sequence: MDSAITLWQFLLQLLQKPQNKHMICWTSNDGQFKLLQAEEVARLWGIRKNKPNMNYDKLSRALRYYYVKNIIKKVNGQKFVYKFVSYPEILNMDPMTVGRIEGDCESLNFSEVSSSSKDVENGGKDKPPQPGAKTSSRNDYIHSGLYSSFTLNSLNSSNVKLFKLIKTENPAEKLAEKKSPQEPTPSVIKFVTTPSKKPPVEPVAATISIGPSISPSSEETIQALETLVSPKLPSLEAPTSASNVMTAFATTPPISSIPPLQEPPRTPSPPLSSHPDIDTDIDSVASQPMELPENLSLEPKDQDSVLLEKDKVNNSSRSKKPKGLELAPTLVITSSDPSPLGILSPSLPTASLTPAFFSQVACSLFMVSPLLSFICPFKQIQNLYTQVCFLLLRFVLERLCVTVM
# How it was run: as §1
# ETV2 = target: T10, ETV2 (Homo sapiens, UniProt O00321 1-342); conditions: protein: recombinant; tags: N-terminal GST; dsDNA, one strand shown
# T10 sequence: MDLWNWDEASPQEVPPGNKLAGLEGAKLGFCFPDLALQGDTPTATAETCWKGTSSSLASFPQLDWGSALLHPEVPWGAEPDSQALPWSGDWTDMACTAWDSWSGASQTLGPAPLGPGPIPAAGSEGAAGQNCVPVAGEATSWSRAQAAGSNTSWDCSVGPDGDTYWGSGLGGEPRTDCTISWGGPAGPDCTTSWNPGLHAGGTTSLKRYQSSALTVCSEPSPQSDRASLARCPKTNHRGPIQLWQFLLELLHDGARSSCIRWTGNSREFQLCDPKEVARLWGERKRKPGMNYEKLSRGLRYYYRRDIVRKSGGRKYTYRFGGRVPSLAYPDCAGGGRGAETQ
# How it was run: as §1
# ELF3 = target: T11, ELF3 (Homo sapiens, UniProt P78545 1-371); conditions: protein: recombinant; tags: N-terminal GST; dsDNA, one strand shown
# T11 sequence: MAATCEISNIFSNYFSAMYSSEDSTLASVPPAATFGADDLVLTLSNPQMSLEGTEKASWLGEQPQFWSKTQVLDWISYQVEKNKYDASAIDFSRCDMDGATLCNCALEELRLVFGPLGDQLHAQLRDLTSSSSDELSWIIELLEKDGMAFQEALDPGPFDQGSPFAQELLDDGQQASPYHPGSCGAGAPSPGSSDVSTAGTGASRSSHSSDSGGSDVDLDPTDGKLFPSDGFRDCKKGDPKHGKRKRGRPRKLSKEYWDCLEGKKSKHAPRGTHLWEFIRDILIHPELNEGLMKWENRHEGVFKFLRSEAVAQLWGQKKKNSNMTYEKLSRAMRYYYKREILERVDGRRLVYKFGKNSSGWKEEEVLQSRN
# How it was run: as §1
# CRX = CRX (Homo sapiens, UniProt O43186 1-299); conditions: protein: recombinant; tags: N-terminal GST; dsDNA, one strand shown
# How it was run: as §1
# ETV1 = ETV1 (Homo sapiens, UniProt P50549 1-477); conditions: protein: recombinant; tags: N-terminal GST; dsDNA, one strand shown
# How it was run: as §1
# CRX, sequence (O43186 whole entry): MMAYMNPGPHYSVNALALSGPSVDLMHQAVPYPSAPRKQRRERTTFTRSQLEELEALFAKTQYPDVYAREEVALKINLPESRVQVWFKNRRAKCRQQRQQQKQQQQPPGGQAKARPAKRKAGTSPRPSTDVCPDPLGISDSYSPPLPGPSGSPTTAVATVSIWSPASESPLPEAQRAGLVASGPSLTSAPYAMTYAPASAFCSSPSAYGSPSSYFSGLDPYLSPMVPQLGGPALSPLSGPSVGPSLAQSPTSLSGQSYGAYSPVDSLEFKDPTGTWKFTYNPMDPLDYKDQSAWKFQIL
# ETV5, sequence (P41161 whole entry): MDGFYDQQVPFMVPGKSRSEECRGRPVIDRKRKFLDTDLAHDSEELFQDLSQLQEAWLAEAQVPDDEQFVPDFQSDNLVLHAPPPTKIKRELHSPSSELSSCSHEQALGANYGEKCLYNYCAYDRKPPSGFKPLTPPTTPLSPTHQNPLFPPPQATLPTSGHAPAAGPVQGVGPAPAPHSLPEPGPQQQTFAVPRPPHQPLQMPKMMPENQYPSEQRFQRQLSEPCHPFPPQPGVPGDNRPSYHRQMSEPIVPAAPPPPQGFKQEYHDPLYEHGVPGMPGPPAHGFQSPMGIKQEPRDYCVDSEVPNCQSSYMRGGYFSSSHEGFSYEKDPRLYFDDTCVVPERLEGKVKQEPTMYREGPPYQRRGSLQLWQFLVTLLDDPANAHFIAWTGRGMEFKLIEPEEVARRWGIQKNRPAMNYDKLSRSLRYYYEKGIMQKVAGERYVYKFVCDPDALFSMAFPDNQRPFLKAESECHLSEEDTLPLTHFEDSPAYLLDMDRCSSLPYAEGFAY
# SPIB, sequence (Q01892 whole entry): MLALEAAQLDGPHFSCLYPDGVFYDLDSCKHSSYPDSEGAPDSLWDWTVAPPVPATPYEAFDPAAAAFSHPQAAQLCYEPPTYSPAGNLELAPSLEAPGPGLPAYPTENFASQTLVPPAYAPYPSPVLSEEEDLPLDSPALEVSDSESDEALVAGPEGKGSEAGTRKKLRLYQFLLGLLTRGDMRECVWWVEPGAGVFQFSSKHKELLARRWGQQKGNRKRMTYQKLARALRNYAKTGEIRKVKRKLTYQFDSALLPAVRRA
# ELF4, sequence (Q99607 whole entry): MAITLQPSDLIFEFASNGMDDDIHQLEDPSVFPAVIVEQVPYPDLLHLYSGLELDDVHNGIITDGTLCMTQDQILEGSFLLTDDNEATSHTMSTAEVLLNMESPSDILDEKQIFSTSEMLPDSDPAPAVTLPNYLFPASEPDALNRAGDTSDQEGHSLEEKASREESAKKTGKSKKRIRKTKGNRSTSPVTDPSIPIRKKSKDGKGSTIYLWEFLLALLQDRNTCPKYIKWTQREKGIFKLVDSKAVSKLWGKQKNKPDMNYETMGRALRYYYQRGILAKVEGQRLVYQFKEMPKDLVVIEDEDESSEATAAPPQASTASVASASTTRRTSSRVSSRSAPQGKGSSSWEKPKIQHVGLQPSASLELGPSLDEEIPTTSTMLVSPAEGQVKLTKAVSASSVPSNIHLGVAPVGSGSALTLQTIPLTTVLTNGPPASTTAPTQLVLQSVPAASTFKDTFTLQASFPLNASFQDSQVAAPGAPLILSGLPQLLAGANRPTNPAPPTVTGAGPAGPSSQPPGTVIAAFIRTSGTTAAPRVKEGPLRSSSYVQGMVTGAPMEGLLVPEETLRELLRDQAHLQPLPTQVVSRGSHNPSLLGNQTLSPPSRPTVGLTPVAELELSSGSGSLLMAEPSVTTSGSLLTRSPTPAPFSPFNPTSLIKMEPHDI
# ETV1, sequence (P50549 whole entry): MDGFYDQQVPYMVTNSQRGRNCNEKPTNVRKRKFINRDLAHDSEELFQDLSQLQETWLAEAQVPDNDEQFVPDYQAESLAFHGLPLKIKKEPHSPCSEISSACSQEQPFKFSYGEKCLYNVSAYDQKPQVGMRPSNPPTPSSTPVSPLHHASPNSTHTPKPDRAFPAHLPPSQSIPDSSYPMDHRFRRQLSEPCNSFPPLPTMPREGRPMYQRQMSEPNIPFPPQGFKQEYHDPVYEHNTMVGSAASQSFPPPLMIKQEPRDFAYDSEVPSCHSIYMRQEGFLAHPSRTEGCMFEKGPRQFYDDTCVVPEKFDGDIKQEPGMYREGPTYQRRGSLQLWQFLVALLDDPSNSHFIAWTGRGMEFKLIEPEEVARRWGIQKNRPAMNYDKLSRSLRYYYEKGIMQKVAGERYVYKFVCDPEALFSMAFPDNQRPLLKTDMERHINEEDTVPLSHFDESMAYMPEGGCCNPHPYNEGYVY
# ELF1, sequence (P32519 whole entry): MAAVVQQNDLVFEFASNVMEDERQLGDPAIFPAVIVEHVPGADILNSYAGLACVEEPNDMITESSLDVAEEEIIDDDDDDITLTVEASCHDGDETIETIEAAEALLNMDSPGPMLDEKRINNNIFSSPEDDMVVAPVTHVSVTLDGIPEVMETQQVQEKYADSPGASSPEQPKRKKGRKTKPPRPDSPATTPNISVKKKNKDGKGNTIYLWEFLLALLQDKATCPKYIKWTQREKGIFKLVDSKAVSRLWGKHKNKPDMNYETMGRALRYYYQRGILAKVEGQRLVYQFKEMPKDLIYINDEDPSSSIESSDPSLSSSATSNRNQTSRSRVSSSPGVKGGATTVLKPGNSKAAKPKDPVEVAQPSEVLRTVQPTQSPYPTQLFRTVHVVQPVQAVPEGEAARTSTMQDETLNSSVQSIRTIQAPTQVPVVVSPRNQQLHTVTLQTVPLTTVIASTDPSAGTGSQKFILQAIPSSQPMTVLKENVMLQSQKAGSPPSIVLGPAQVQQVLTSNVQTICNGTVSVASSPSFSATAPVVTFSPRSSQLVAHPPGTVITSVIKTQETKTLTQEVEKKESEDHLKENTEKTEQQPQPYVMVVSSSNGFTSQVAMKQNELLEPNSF
# HSF1, sequence (Q00613 whole entry): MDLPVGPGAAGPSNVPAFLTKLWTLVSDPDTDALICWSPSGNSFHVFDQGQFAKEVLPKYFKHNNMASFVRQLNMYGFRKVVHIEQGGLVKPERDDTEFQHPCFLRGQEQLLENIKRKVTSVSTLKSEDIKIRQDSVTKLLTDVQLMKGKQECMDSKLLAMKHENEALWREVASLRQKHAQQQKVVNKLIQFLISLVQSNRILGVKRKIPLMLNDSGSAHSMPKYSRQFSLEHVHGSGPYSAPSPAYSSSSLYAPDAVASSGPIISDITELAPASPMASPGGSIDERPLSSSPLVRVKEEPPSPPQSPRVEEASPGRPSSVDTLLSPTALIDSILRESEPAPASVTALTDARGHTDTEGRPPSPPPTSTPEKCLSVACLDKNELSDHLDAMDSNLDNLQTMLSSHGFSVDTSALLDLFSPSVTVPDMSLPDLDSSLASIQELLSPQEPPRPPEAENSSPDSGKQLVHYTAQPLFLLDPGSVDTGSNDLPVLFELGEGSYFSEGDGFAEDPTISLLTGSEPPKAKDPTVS
sequence,measurement,setting,value
TGTTAT,binding signal,FLI1,"1.37 fold enrichment (6-mer frequency, TF over GST control)"
same,binding signal,ELK1,"1.27 fold enrichment (6-mer frequency, TF over GST control)"
same,binding signal,GABPA,"1.36 fold enrichment (6-mer frequency, TF over GST control)"
same,binding signal,ERG,"1.41 fold enrichment (6-mer frequency, TF over GST control)"
same,binding signal,ELF1,"1.29 fold enrichment (6-mer frequency, TF over GST control)"
same,binding signal,EHF,"1.35 fold enrichment (6-mer frequency, TF over GST control)"
same,binding signal,SPI1,"1.38 fold enrichment (6-mer frequency, TF over GST control)"
same,binding signal,SPIB,"1.31 fold enrichment (6-mer frequency, TF over GST control)"
same,binding signal,ELK3,"1.24 fold enrichment (6-mer frequency, TF over GST control)"
same,binding signal,FEV,"1.34 fold enrichment (6-mer frequency, TF over GST control)"
same,binding signal,ETV5,"1.34 fold enrichment (6-mer frequency, TF over GST control)"
same,binding signal,HSF1,"1.31 fold enrichment (6-mer frequency, TF over GST control)"
same,binding signal,SPIC,"1.45 fold enrichment (6-mer frequency, TF over GST control)"
same,binding signal,ELF4,"1.39 fold enrichment (6-mer frequency, TF over GST control)"
same,binding signal,ELK4,"1.35 fold enrichment (6-mer frequency, TF over GST control)"
same,binding signal,ETV2,"1.3 fold enrichment (6-mer frequency, TF over GST control)"
same,binding signal,ELF3,"1.35 fold enrichment (6-mer frequency, TF over GST control)"
same,binding signal,CRX,"1.4 fold enrichment (6-mer frequency, TF over GST control)"
same,binding signal,ETV1,"1.42 fold enrichment (6-mer frequency, TF over GST control)"
